Measured values reported in PMC4336329 (PLoS ONE, 2015).
Hit rate of the full screen: of about 310,000 compounds, about 14,000 (4.5%) showed an effect of 50% or more. The effect is printed as a negative number. The list comes from a sample in which strong results are over-represented; it also holds similar structures and randomly drawn compounds.

Target: human ether-à-go-go-related gene (hERG) potassium channel (human, UniProt Q12809)
Assay: primary screen, population patch clamp on CHO cells stably expressing hERG; higher = less effect of the substance
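Also: peak tail current of the secondary pulse compared with the same well before compound.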

human ether-à-go-go-related gene (hERG) potassium channel, sequence (Q12809 whole entry, looked up): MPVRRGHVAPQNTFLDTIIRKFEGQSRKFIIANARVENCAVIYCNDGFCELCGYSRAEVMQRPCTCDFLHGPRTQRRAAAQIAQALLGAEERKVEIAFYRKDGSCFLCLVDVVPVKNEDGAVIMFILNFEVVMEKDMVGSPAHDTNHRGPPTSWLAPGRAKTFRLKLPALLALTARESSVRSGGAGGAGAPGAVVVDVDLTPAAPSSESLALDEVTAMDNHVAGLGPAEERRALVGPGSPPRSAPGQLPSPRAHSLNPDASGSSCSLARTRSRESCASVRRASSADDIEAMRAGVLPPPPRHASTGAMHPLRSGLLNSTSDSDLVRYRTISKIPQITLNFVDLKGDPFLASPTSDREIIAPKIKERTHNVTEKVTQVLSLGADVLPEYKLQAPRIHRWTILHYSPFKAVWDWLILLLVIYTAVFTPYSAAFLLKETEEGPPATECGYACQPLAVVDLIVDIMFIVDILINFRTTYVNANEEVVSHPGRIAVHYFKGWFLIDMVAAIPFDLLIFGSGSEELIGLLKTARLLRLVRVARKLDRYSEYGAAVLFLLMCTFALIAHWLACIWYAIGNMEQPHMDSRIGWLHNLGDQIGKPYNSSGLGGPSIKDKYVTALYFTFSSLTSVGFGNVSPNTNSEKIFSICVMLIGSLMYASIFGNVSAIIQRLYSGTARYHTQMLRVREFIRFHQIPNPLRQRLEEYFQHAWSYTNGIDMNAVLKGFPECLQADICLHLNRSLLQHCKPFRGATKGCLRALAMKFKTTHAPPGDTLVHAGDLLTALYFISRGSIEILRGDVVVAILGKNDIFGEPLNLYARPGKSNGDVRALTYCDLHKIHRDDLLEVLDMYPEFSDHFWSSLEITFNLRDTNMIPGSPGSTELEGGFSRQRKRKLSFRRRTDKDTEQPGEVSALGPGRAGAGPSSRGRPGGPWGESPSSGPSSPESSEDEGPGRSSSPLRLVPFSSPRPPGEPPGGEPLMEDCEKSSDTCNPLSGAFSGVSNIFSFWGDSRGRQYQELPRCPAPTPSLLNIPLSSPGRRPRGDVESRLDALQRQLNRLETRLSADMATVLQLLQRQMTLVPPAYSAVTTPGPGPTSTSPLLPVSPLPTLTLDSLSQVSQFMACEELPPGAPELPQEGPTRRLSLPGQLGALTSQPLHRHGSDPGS

Row | SMILES | hERG current change (%, negative = inhibition) at 10uM [%]
1 | O=C(CN1CCC(n2nnc3cc(F)ccc32)CC1)NC1CC1 | -4.99
2 | O=C(/C=C/c1ccco1)N1CCN(C/C=C/c2ccccc2)CC1 | -58.8
3 | CCN1CCC(NCCc2ccc(F)cc2)CC1 | -0.893
4 | Cc1nc(N2CCN(S(=O)(=O)c3ccc(F)cc3)CC2)c2c(-c3cccs3)csc2n1 | 11.6
5 | O=C(NCCc1ccc(Cl)cc1)c1cc(-c2ccncc2)nc2ccccc12 | 4.23
6 | Fc1ccc2c(c1)Sc1ccc(Cl)cc1CC2N1CCN(CCC2OCCO2)CC1 (stereo not shown) | -8.68
7 | O=C(COC(=O)c1cc([N+](=O)[O-])ccc1N1CCOCC1)Nc1ccc(Cl)cc1 | -28.2
8 | Cc1ccccc1CC1(CO)CCCN(C(=O)c2ccccc2Cl)C1 (stereo not shown) | -81.5
9 | CCCNC(=O)N1CCC(Cc2ccccc2)CC1 | 16.6
10 | COc1cc(CCC(=O)N2CCN(c3ccccc3)CC2)cc(OC)c1OC | -58.5
11 | COc1ccc(C2=NC(CO)(CO)CO2)cc1 | 19
12 | Nc1nc(CN2CCN(c3ccccc3F)CC2)nc(Nc2ccc3c(c2)OCCO3)n1 | -74.4
13 | Cc1cccc(NC(=O)CSCC(=O)Nc2ccccc2N2CCCCC2)c1 | -1.89
14 | CCOC(=O)CN1C(=O)N[C@@H](c2cccs2)C(C(=O)OC)=C1C | -11
15 | COc1ccc(Br)cc1C1Nc2cccc3cccc(c23)N1 | 20.2
16 | O=C(NCC1CCCO1)c1nc2c(nnn2Cc2ccccc2Cl)c(=O)[nH]1 (stereo not shown) | -0.506
17 | O=S1(=O)CCN(Cc2ccccc2Cl)CC1 | -11.1
18 | c1cncc(-c2nc3ccccc3s2)c1 | 2.39
19 | CCN(CC)C(=O)CC(c1ccc(OC)cc1)c1c(O)cc(OC)cc1OC (stereo not shown) | -1.57
20 | O=C(CCCOc1ccccc1)N1CCc2ccccc2C1 | 0.877
21 | COc1ccc([C@H]2CC(=O)C=C(c3ccc(OC(F)(F)F)cc3)C2)cc1 | 5.59
22 | COCCN(C(=S)Nc1cccc(C)c1)C(C)c1cccnc1 (stereo not shown) | -4.61
23 | O=C(NCCc1ccccc1Cl)C1CCC(=O)N(Cc2ccc(Cl)cc2)C1 (stereo not shown) | -56.8
24 | CN1CCN(/N=C/c2ccc(-c3ccc([N+](=O)[O-])cc3Cl)o2)CC1 | -46.2
25 | CC(C)CN(CC(C)C)CC(O)COc1ccc([N+](=O)[O-])cc1.Cl (stereo not shown) | -66.8
26 | COc1cc(C(=O)N2CCC(n3cnc4cc(F)ccc43)CC2)cc(OC)c1OC | -56.9
27 | Cc1cccc(C)c1NC(=O)CNC(=O)C(NC(=O)c1ccc(C(C)(C)C)cc1)C(C)C (stereo not shown) | 14.4
28 | COc1ccccc1C(C#N)c1cccc(Cl)n1 (stereo not shown) | 0.219

Row | SMILES | hERG current change (%, negative = inhibition) at 10uM [%]
29 | COc1ccc(OC)c(CCNC(=O)Cn2ccc3cc(S(=O)(=O)N4CCCC4)ccc32)c1 | -13.9
30 | CC1Cc2ccccc2N1C(=O)c1ccc(Br)o1 (stereo not shown) | -13.1
31 | O=C(O)Cn1c2c(c3ccccc31)CCCC2 | 7.39
32 | O=C(OC1Cn2c(=O)ccc(=O)n2C1)c1ccc([N+](=O)[O-])cc1 | -12.8
33 | Cc1cc(OCC(=O)NCC(O)c2ccccc2)c2c3c(c(=O)oc2c1)CCCC3 (stereo not shown) | 12.1
34 | CCC(=O)Nc1ccc(OCc2nc3ccccc3s2)cc1 | 21.1
35 | Cc1ccc(S(=O)(=O)NC(=NC2CCCCC2)c2ccc(F)cc2)cc1 | -4.09
36 | O=C(CCN1CCN(C/C=C/c2ccccc2)CC1)Nc1ccccc1 | -74.9
37 | COc1ccc(CNC(=O)C2CC(=O)N(C3CCCC3)C2)cc1 (stereo not shown) | -8.14
38 | CCOC(=O)C1(Cc2ccc(O)cc2)NC(c2ccccc2F)C2C(=O)N(C)C(=O)C21 (stereo not shown) | -2.04
39 | CCn1c(CCNC(=O)c2ccc(OC)cc2)nnc1SCc1ccc(Cl)c(Cl)c1 | -61.8
40 | CCOC(=O)c1cc2c(=O)n3ccccc3nc2n(CC2CCCO2)c1=NC(C)=O (stereo not shown) | -1.13
41 | O=C(NC(Nc1nc2ccc([N+](=O)[O-])cc2s1)(C(F)(F)F)C(F)(F)F)c1ccccc1 | -6.48
42 | CCOC(=O)c1ccc(NC(=O)c2nn(CC)cc2Br)cc1 | 5.3
43 | O=C(NC1CC2CCC(C1)N2Cc1ccccc1)c1cccc(F)c1 (stereo not shown) | -60.5
44 | Cc1ccccc1-c1cc(C(=O)NCC2CC2)nn1CC1CC(c2cccc([N+](=O)[O-])c2)=NO1 (stereo not shown) | -26.6
45 | Cc1noc(C)c1NC(=O)N1CCN(Cc2ccccc2)CC1 | 8.04
46 | Cc1cccc(C(=O)NCCC(=O)Nc2ccc(C#N)cc2)c1 | -0.169
47 | Cn1c(C(=O)OCC(=O)NCc2cccs2)cc2sccc21 | 3.37
48 | Cc1cc(C)cc(OCC(=O)OCC(=O)N2CCc3ccccc32)c1 | 14.5
49 | CC(=O)NC(=O)COC(=O)c1ccc2ncsc2c1 | 18.5
50 | O=S(=O)(c1ccc(Oc2ncnc3scc(-c4ccccc4)c23)cc1)N1CCOCC1 | -0.503
51 | CCCn1c(N)c(N(CCOC)C(=O)c2ccc([N+](=O)[O-])c(C)c2)c(=O)[nH]c1=O | 35.8
52 | COc1ccc(CCNc2cc(C)nc3c(-c4ccc(Cl)cc4)c(C)nn23)cc1OC | 15.5
53 | CSCCC(NC(=O)c1ccccc1Br)C(=O)N1CCN(C(C)=O)CC1 (stereo not shown) | 8.22
54 | CCC1CCCCN1CCCNC(=O)C1CCN(Cc2nc(-c3ccc(Cl)cc3)oc2C)CC1 (stereo not shown) | -42.2
55 | O=C(c1ccc(Cn2c(=O)[nH]c3ccsc3c2=O)cc1)N1CCN(c2ccccc2)CC1 | 7.23
